Among the test systems are HCT-15 colon; HT29 colon; SNB-75 CNS; SNB-19 CNS; U251 CNS; PC-3 prostate; SK-MEL-5 melanoma; UACC-62 melanoma; LOX IMVI melanoma; SK-MEL-28 melanoma; SK-MEL-2 melanoma; SN12C renal; UO-31 renal; ACHN renal; CAKI-1 renal; A498 renal; CCRF-CEM leukemia; MOLT-4 leukemia; TK-10 renal.
Test in all cases: NCI-60 one-dose screen, 48 h (100 = growth as untreated, 0 = no growth, -100 = all killed)
Common to all, as to settings: 10 µM unless noted

This is part of a sample that, as a whole, favours compounds with a hit. Of some 83,000 tested, about 20% had one in any assay.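 The endpoint reported here, percent growth, reads 100 for growth as untreated, 0 for no net growth and -100 for all cells dead.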 Unmarked numbers belong to inactive results. The source made the active and inactive calls. Rule for the calls: active = growth percent below 10; inactive = the rest.

Regarding `COc1ccccc1CNCCCN1C(=O)c2ccc3c4c(ccc(c24)C1=O)C(=O)N(CCCNCCCCNCCCCN)C3=O`, the growth with HCT-15 colon is 30.6%; in the assay on HT29 colon, 1.62% (active); in the assay on SNB-75 CNS, -37.8% (active); with SNB-19 CNS, 4.86% (active); in the assay on U251 CNS it was 0.458% (active); with PC-3 prostate it was -12.5% (active). For the same compound, the growth in the assay with SK-MEL-5 melanoma was -85% (active); in the assay with UACC-62 melanoma it was -75% (active); in the assay with LOX IMVI melanoma, -3.52% (active); in the assay on SK-MEL-28 melanoma, -13.9% (active); in the assay with SK-MEL-2 melanoma, -55.8% (active); in the assay with SN12C renal, 6.05% (active). Also, the growth was 8.57% (active) with UO-31 renal; 17.2% in the assay with ACHN renal; 64% in the assay on CAKI-1 renal; 9.03% (active) with A498 renal; 13.8% in the assay on CCRF-CEM leukemia; 11.3% in the assay with MOLT-4 leukemia.
Consider `COC(=O)c1cc(-c2cccs2)c(C#N)c(N)c1C#N`, for which the growth in the assay with HCT-15 colon is 101%; with HT29 colon, 106%; in the assay with SNB-75 CNS it was 83.4%; in the assay on SNB-19 CNS, 97.1%; in the assay with U251 CNS, 95.5%; in the assay with PC-3 prostate, 95.5%. For the same compound, the growth in the assay on SK-MEL-5 melanoma is 102%; with UACC-62 melanoma it was 99.3%; in the assay on LOX IMVI melanoma, 99%; in the assay on SK-MEL-28 melanoma, 114%; with SK-MEL-2 melanoma, 112%; in the assay on SN12C renal it was 102%. For the same compound, the growth in the assay on UO-31 renal is 92.7%; in the assay on TK-10 renal it was 116%; with ACHN renal it was 107%; in the assay with A498 renal it was 104%; in the assay with CCRF-CEM leukemia, 92.5%; in the assay with MOLT-4 leukemia, 98.1%.
Turning to `COc1cc(-c2nc(-c3nc4ccccc4[nH]3)cc3c2[nH]c2ccccc23)cc(OC)c1OC`, the growth in the assay with HCT-15 colon is 42.3%; in the assay with HT29 colon, 49.7%; with SNB-75 CNS it was 79.3%; with SNB-19 CNS, 66.9%; in the assay with U251 CNS, 48%; in the assay with PC-3 prostate it was 14.1%. Further, the growth was 29% with SK-MEL-5 melanoma; 28.5% in the assay on UACC-62 melanoma; 38.7% with LOX IMVI melanoma; 44.2% with SK-MEL-28 melanoma; 23.9% with SK-MEL-2 melanoma; 40.4% in the assay with SN12C renal. Besides, the growth with UO-31 renal was 24.3%; in the assay with ACHN renal it was 51.4%; in the assay on CAKI-1 renal, 20%; with A498 renal, 44.8%; with CCRF-CEM leukemia it was 16.8%; with MOLT-4 leukemia, 44.3%.
As to `O=S(=O)(O)CCl`, the growth with HCT-15 colon was 96.3%; in the assay with HT29 colon it was 95.9%; in the assay with SNB-75 CNS, 86.1%; in the assay with SNB-19 CNS it was 106%; with U251 CNS, 97.1%; in the assay on PC-3 prostate, 91.6%. For the same compound, the growth with SK-MEL-5 melanoma is 103%; with UACC-62 melanoma, 100%; in the assay on LOX IMVI melanoma it was 86.8%; in the assay with SK-MEL-28 melanoma it was 102%; with SK-MEL-2 melanoma, 104%; in the assay with SN12C renal it was 98.8%. For the same compound, the growth in the assay with UO-31 renal is 91.6%; with TK-10 renal, 92%; with ACHN renal, 103%; with CAKI-1 renal, 103%; in the assay on MOLT-4 leukemia it was 99.4%.
As to `COc1cc2nc(Cl)nc(NCCO)c2cc1OC`, the growth with HCT-15 colon was 99%; in the assay with HT29 colon, 110%; in the assay on SNB-75 CNS it was 86.1%; in the assay on SNB-19 CNS, 104%; with U251 CNS, 96.5%; with PC-3 prostate, 93.4%. Besides, the growth is 102% with SK-MEL-5 melanoma; 108% in the assay on UACC-62 melanoma; 97.7% in the assay on LOX IMVI melanoma; 112% in the assay on SK-MEL-28 melanoma; 125% in the assay with SK-MEL-2 melanoma; 104% with SN12C renal. The growth in the assay on UO-31 renal is 94.8%; with TK-10 renal, 103%; with ACHN renal, 98.3%; in the assay on CAKI-1 renal it was 111%; in the assay on CCRF-CEM leukemia, 98.8%; in the assay with MOLT-4 leukemia, 101%.
Regarding `COc1ccc(-c2nc(-c3ccccc3)c(-c3ccccc3)n2C2CC2)cc1OC1CCCCC1`, the growth was 41.7% in the assay with HCT-15 colon; 49.2% with HT29 colon; 56.3% in the assay on SNB-75 CNS; 83.7% with SNB-19 CNS; 43.9% with U251 CNS; 43.4% in the assay on PC-3 prostate. In addition, the growth with SK-MEL-5 melanoma was 36%; in the assay with UACC-62 melanoma, 60.8%; with LOX IMVI melanoma, 45.6%; in the assay with SK-MEL-28 melanoma it was 77.7%; in the assay on SK-MEL-2 melanoma, 87.3%; with SN12C renal, 73.3%. The growth with UO-31 renal was 62.9%; in the assay on TK-10 renal, 92.3%; in the assay with ACHN renal, 53.8%; in the assay with CAKI-1 renal it was 58.4%; in the assay with CCRF-CEM leukemia it was 30.5%; with MOLT-4 leukemia it was 32.7%.
As to `COc1ccc(/C=C/C(=O)c2cccc(B(O)O)c2)cc1O`, the growth was 12% in the assay on HCT-15 colon; 69.5% with HT29 colon; 9.35% (active) in the assay on SNB-75 CNS; 59.5% in the assay on SNB-19 CNS; 44.2% in the assay with U251 CNS; 59.9% with PC-3 prostate. Besides, the growth was 81.7% with SK-MEL-5 melanoma; 33.7% in the assay on UACC-62 melanoma; 13.8% in the assay with LOX IMVI melanoma; 79.2% in the assay on SK-MEL-28 melanoma; 107% with SK-MEL-2 melanoma; 28.7% in the assay on SN12C renal. Moreover, the growth in the assay on UO-31 renal is 19.9%; with TK-10 renal it was 99.3%; with ACHN renal, 60.6%; in the assay with CCRF-CEM leukemia, 37.3%; in the assay with MOLT-4 leukemia, 46.6%.
Take `CCC1CCc2nc3sc(C(=O)Nc4ccccc4C)c(N)c3cc2C1` (configuration not stated): the growth in the assay on HCT-15 colon was 26.3%; in the assay on HT29 colon, 7.01% (active); with SNB-75 CNS, 25.9%; in the assay on SNB-19 CNS it was 54.1%; with U251 CNS it was 42%; in the assay on PC-3 prostate, 26.8%. Moreover, the growth with SK-MEL-5 melanoma is 26.6%; with UACC-62 melanoma it was 33.2%; with LOX IMVI melanoma, 35%; with SK-MEL-28 melanoma, 49.5%; in the assay on SK-MEL-2 melanoma it was 21.9%; in the assay with SN12C renal it was 58%. For the same compound, the growth is 59.6% with TK-10 renal; 47.4% with ACHN renal; 29.4% in the assay on CAKI-1 renal; 33.2% with A498 renal; 18.7% with CCRF-CEM leukemia; 39.7% in the assay on MOLT-4 leukemia.

(Values after PubChem BioAssay (NCI).)
